Sampled rows, rich in hits. Any-hit rate of the full collection: about 2.7%.
IDE cell inh: inhibitors of human insulin-degrading enzyme in cells; P14735; HEK cells, FAbetaB cleavage, fluorescence polarization; inhibition, % at 5.59 µM; 0.41% of 320,000 active; AID 434962;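 active = percent inhibition above the average of all tested compounds plus 3 SD, set per screening campaign, cut at about 16% in these data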;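 note: IDE supplied by intact live HEK cells; FP after avidin binding of uncleaved biotin substrate so inhibition keeps polarization high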
Target sequence (P14735 whole entry, looked up): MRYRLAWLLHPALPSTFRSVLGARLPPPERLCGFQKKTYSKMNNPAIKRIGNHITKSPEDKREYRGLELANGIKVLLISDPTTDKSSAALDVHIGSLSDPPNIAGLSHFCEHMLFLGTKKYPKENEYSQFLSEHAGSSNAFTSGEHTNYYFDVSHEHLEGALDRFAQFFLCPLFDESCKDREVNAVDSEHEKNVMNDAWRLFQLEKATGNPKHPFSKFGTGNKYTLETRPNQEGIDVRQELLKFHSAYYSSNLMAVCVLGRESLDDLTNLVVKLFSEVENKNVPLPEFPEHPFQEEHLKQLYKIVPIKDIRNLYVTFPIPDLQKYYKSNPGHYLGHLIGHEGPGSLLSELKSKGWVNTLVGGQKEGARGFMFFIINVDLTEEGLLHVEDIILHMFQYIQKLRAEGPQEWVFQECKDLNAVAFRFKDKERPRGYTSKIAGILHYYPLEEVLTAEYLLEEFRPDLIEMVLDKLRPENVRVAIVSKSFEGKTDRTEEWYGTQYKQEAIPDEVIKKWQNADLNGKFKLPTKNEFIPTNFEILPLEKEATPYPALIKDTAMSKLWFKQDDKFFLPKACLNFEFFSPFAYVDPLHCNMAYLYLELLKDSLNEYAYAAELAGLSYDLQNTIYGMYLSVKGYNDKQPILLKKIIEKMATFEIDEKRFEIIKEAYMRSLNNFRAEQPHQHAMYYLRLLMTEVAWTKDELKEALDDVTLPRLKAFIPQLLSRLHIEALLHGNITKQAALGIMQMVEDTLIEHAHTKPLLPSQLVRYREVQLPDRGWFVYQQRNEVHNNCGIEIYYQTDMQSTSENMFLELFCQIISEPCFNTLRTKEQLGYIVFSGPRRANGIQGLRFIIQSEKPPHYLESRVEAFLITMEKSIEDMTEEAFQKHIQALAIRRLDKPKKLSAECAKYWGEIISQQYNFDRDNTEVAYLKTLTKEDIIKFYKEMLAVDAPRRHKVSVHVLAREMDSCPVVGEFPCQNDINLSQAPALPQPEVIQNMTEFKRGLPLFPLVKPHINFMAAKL
TMEM16A inh: mouse TMEM16A channel inhibition, primary screen; HEK293 TMEM16A/YFP iodide influx fluorescence, ionomycin; normalized B-score (activity score, 25-100; higher = stronger inhibition) at 10 µM; 1.2% of 310,000 active; AID 588511; Q8BHY3;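 active = ratio plate-corrected score three or more library SD toward inhibition, starting fluorescence score within five deviations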;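 note: score derived from kinetic fluorescence span divided by baseline fluorescence per well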
ANO1 activ: activators or potentiators of mouse TMEM16A chloride channel. Q8BHY3. HEK293 TMEM16A/YFP-H148Q/I152L, iodide quench fluorescence; hits give low values. B-score at 10 µM. 0.3% of 340,000 active. AID 623877;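 active = fluorescence-ratio B-score plate-corrected deviation score at least 3 library SD below zero, with starting fluorescence score within 5 deviations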;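 note: channel opened by trigger with iodide after compound preincubation; score built on the fluorescence ratio of max minus min over baseline; more negative score means more quench and so TMEM16A activation or potentiation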
IDE cell activ: IDE (human) activation, cell-based. P14735. HEK cells, FAbeta-B cleavage, fluorescence polarization; 0% vehicle, 100% cell-free pure enzyme wells. activation, % at 5.96 µM. 0.073% of 340,000 active. AID 493087;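 active = activation above the mean of all tested compounds plus 3 SD, set per screening campaign, cut at about 17% in these data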
CHT allo act: allosterically activates the human high affinity choline transporter. CHT-expressing cells, membrane potential dye, choline EC20; hits give high values; LV-AA mutant CHT in HEK293 cells. B-score at 10 µM. Q9GZV3. 0.49% of 310,000 active. AID 488977;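 active = initial fluorescence not abnormally high and integrated response B-score, plate-corrected, over 3 SD above library mean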
CHT inh: inhibits the human high affinity choline transporter; 0.86% of 310,000 active; Q9GZV3; B-score at 10 µM; AID 488975; CHT-expressing cells, membrane potential dye, choline response; hits give low values;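 active = B-score over 3 SD under the library average, and starting fluorescence ratio not unusually high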;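 note: choline stimulus applied at its EC90 after an EC20 pre-addition; B-score computed on integrated fluorescence ratio after choline addition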
CHT act confirm: human CHT activation, confirmatory screen; shares compounds with CHT allo act; CHT-expressing cells, membrane potential dye fluorescence (FDSS); % of choline EC20–EC90 response window; HEK293 expressing CHT LV-AA mutant; choline added at its EC20; activation, % at 10 µM; 91% of 2,500 active; AID 504833;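 active = primary screen active, with duplicate mean activation above negative control mean plus 3 SD, cut at about 11% in these data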
HEK293 MP dye: counter-screen for CHT activators: effect in parental HEK293 cells | ratio readout change at 10 µM, hits read low | 62% of 2,500 active | membrane potential dye fluorescence (FDSS); measured after EC20 choline addition | shares compounds with CHT allo act | AID 623908;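 active = duplicate-averaged ratio beyond 3 SD from buffer wells, up or down, though filed actives are nearly all decreases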
Of the large screens only hits and unclear results are named; the others gave an inactive call (follow-up assays come after a bar, where shown).

CCN(CC)CC(=O)Nc1ccc(/C(C)=N/NC2=NCCN2)cc1	none
Cc1cc(C[n+]2ccccc2)c2nsnc2c1	CHT allo act 10 | CHT act confirm 45 | HEK293 MP dye -72
COc1ccccc1N(C)S(=O)(=O)c1ccc(C(=O)N2CCCC(C(F)(F)F)C2)cc1 (centres undefined)	none
CC(=O)N1CCN(CC(O)COc2ccc(S(=O)(=O)N3CCOCC3)cc2)CC1 (centres undefined)	none (no result: TMEM16A inh, CHT allo act, CHT inh)
O=C(c1ncn(Cc2ccccc2)c1C(=O)N1CCc2ccccc2C1)N1CCc2ccccc2C1	none (no result: TMEM16A inh, CHT allo act, CHT inh)
O=C(/C=C/c1ccc(O)c(O)c1)NC(=O)c1ccccc1O	none
Cc1nn(-c2cc(C(F)(F)F)ccc2Cl)c2nc(C(F)(F)F)[nH]c(=O)c12	none
Cc1noc(NS(=O)(=O)c2ccc(NC(=O)/C=C/c3ccccc3)cc2)c1C	none (no result: TMEM16A inh, CHT allo act, CHT inh)
O=[N+]([O-])c1cc(-c2nnc(Nc3ccccc3)c3ccccc23)ccc1N1CCOCC1	none
Cc1cccc(CN2CCC(CNC(=O)CSc3cc(=O)n(C)c4cc(Cl)ccc34)CC2)c1	CHT allo act 6.4 | CHT act confirm 21 | HEK293 MP dye inactive
COc1ccc(S(=O)(=O)N2CCCCCC2)cc1C(=O)N(C)CCOc1ccccc1	CHT allo act 6.48 | CHT act confirm 26.5 | HEK293 MP dye inactive
COc1ccccc1CN1C[C@@H]2C[C@@H](c3ccccc3OC)N3CCC[C@@]23C1=O	none
O=C1OC(c2ccccc2)(c2ccc(O)cc2)c2ccccc21 (centres undefined)	none (no result: IDE cell inh, TMEM16A inh, CHT allo act, CHT inh)
Cc1ccc(C(=O)C[n+]2cccc3cc(C)ccc32)cc1	none | CHT act confirm 38 | HEK293 MP dye -35
CC1(C)CC2CC(C)(CN2S(=O)(=O)c2cccc(C(N)=O)c2)C1 (centres undefined)	none (no result: TMEM16A inh, CHT allo act, CHT inh)
Cn1c(=NC(=O)C2=NNC(=O)CC2)sc2ccccc21	CHT allo act 6.86 | CHT act confirm 54.2 | HEK293 MP dye -32.3
CNC(=O)c1ccc(Nc2nnc(C)c3ccccc23)cc1	none | CHT act confirm 47 | HEK293 MP dye -48
CC1CCN(S(=O)(=O)c2ccc(NC(=O)CN3CCCC3)cc2)CC1	none
Cc1nc2c3cc(Cl)ccc3n(CCN3CCOCC3)c2s1	none | CHT act confirm 15 | HEK293 MP dye inactive
CCCCN(C(=O)c1cc2ccccc2o1)c1c(N)n(CCCC)c(=O)[nH]c1=O	none (no result: TMEM16A inh, CHT allo act, CHT inh)
CCN1CCN(c2cc3c(cc2F)c(=O)c(S(=O)(=O)c2ccccc2)cn3C)CC1	CHT allo act 8.4 | CHT act confirm 77 | HEK293 MP dye -99
O=C(O)/C=C/C(=O)Nc1ccc2c(c1)C(=O)c1ccccc1C2=O	none | CHT act confirm 28.2 | HEK293 MP dye -26.6
COc1ccc(NC(=O)CSc2nc(N)cc(N)n2)cc1S(=O)(=O)N1CCCCC1	none (no result: TMEM16A inh, CHT allo act, CHT inh)
CC(C)(C)c1ccc(-n2ncc3c2CCCC3NC(=O)CCN2CCCC2=O)cc1 (centres undefined)	none
Cc1nc([N+](=O)[O-])c(N2CCN(Cc3ccccc3)CC2)n1Cc1ccccc1	CHT allo act 7.4 | CHT act confirm 33 | HEK293 MP dye inactive
c1csc(-c2nc3nc4ccccc4nc3n2Cc2ccc3c(c2)OCO3)c1	CHT allo act 8.7 | CHT act confirm 15 | HEK293 MP dye inactive
O=C(CNC1=NCCC1)c1ccc2c(c1)OCCO2	none | CHT act confirm 36 | HEK293 MP dye -28
O=C(CCc1nc(-c2ccccc2)c(-c2ccccc2)o1)OCc1ccc(Br)cc1	none
CCCc1nc2c(C)cc(C)cc2c(N)c1CC	CHT allo act 7.1 | CHT act confirm 44 | HEK293 MP dye -38
CC1c2cc3c(cc2CCN1C(=O)c1cccc(Cl)c1)OCCCO3 (centres undefined)	none
COC(=O)c1ccc(-c2nc(O)c3cnccn23)cc1	none | CHT act confirm 23 | HEK293 MP dye -37
Cc1ccc(S(=O)(=O)c2cn(C)c3cc(N4CCN(C)CC4)c(F)cc3c2=O)c(C)c1	CHT allo act 9.1 | CHT act confirm 74 | HEK293 MP dye -84
Cc1cc(C)c2ccc(N)nc2c1O	none | CHT act confirm 42 | HEK293 MP dye -53
CN(C)S(=O)(=O)c1cc(NC(=O)CNCc2ccccc2)ccc1Cl	none
COc1ccc2sc(-c3ccc(SC)cc3)c(-c3ccc(O)cc3)c2c1	none (no result: TMEM16A inh, CHT allo act, CHT inh)
N#Cc1ccc(CN2CCN(C(=O)CNS(=O)(=O)c3ccc4c(c3)OCCCO4)CC2)cc1	none (no result: TMEM16A inh, CHT allo act, CHT inh)
COc1ccc(N2CCN(C(=O)COC(=O)c3ccccc3OCc3ccc(F)cc3)CC2)cc1	CHT allo act 6.8 | CHT act confirm 20 | HEK293 MP dye inactive
COC(=O)c1ccc(CSc2ccc3nnc(-c4ccccn4)n3n2)o1	none | CHT act confirm 35.0 | HEK293 MP dye -35.6
O=C(O)c1ccc(CNCc2cccc(OCc3ccc(F)cc3)c2)cc1	none
Cc1cc(C)c2nc(C(F)(F)F)c(C#N)c(N)c2c1	none
Cc1ccccc1NS(=O)(=O)c1cc(C(=O)NCCC2=CCCCC2)ccc1C	none
CN1C(=O)CS/C1=N\NC(=O)COc1cccc2cccnc12	CHT allo act 6.6 | CHT act confirm 48 | HEK293 MP dye -56
CC1=Nc2cccc3cccc(c23)N1C	CHT allo act 7.4 | CHT act confirm 59 | HEK293 MP dye -71
CC(C)c1ccc(NC2CCCN(C(=O)CC3CCCC3)C2)cc1 (centres undefined)	none
Cc1c(C(=O)N2CCCCC2C)sc2nc3n(c(=O)c12)CCC3 (centres undefined)	none
O=S(=O)(Nc1ccccc1)c1ccc(-c2cnc(C3CC3)o2)cc1	none
CN(Cc1ccccc1)C(=O)c1cccc(NC(=O)Cc2ccc(NC(=O)C3CCCN(C(=O)c4ccccc4)C3)cc2)c1 (centres undefined)	none (no result: IDE cell inh, TMEM16A inh, ANO1 activ, CHT allo act, CHT inh)
Cc1cc(NC(=O)CCCSc2nc(-c3ccco3)cc(C(F)(F)F)n2)n(-c2ccccc2)n1	none | CHT act confirm 15 | HEK293 MP dye inactive
COc1ccc(CCn2c(SCCN3CCCCC3)nc3ccccc3c2=O)cc1OC	CHT allo act 7.37 | CHT act confirm 56.3 | HEK293 MP dye -60
Cc1cc(=O)n(C)c(=O)n1CCCCCCN1CCCC1	none | CHT act confirm 44 | HEK293 MP dye -34
CN(Cc1ccsc1)C(=O)Cn1cc(Br)ccc1=O	none
